Here are results for 38 compounds from PubChem BioAssay (NCI).

Compounds without any hit were thinned out: in the full panel of roughly 83,000, 20% have a hit.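 Note: values are percent growth. 100 is the growth of untreated cells, values between 100 and 0 indicate rising inhibition; between -100 and 0 indicates cell death.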 Values without a mark were called inactive. Activity calls are given as the source filed them. How the source made its calls: active means growth percent below 10; inactive means the rest.

This assay has as its system NCI-H23 lung. The experiment in a line: NCI-60 one-dose screen, 48 h (100 = growth as untreated, 0 = no growth, -100 = all killed). Particulars: 10 µM unless noted.
For `Cc1cc(-c2nc3ccccc3s2)ccc1NC(=O)COc1ccc(Cl)cc1`, the growth was 79.7%.
Under `C[C@H](CCC(=O)O)[C@H]1CC[C@H]2[C@@H]3CC[C@@H]4/C(=C\c5ccco5)C(=O)/C(=C\c5ccco5)C[C@]4(C)[C@H]3CC[C@]12C` stands 70.4%.
On to `COc1cc2c(c(OC)c1OC)-c1ccc(N=NC(N)=S)c(=O)cc1[C@@H](NC(C)=O)CC2`, for which the growth is 1.29% (active).
Under `c1ccc(CSc2ncnc3nc[nH]c23)nc1` stands 99.1%; under `CC(=O)Nc1ccc2c(c1)c(NC(C)=O)nn2C(=O)Nc1ccc(Cc2ccccc2)cc1`, 26.8%; under `COc1cc2c(=O)n(CC3CCCCC3)c3c4cc[nH]c4ncc3c2cc1OC`, 45.3%.
The figure for `COC1/C=C\OC2(C)Oc3c(C)c(O)c4c(O)c(c(CN(C)CCO)c(O)c4c3C2=O)NC(=O)/C(C)=C\C=C/C(C)C(O)C(C)C(O)C(C)C(OC(C)=O)C1C` (stereo not drawn) is 91.9%; for `Cc1cc(N/N=C/c2nc(-c3ccc(Cl)cc3)oc2C)c2cc(Cl)ccc2n1` it is 111%; for `C=C1CC[C@@H]2[C@](C)(COC(C)=O)[C@H](OC(C)=O)CC[C@@]2(C)[C@@H]1CC(NCc1ccc(F)cc1)C1=CCOC1=O` (stereo partly drawn) it is 57.9%.
The figure for `Cn1c2c(Cl)c(Cl)ccc2c2ccn3c(=O)c4ccccc4nc3c21` is 89%; for `CCOC(=O)Cc1cnn(C)c1NC(=O)c1ccc(Cl)cc1NC(C)=O` it is 104%; for `COc1ccc(-c2cc(NC(=O)Nc3ccc(O)cc3)no2)cc1` it is 89.5%.
`S=c1[nH]nc(CSc2ncnc3c2c(-c2ccccc2)cn3-c2ccc(Cl)cc2)o1`: the growth was 92.7%.
Under `COc1c(Cl)cc(Cl)cc1Cl` stands 108%; under `COc1ccc(-c2nn(-c3ccccc3)cc2/C=C/C(=O)OCc2cn(-c3ccc(F)c(Cl)c3)nn2)cc1`, 72.6%.
Under `COc1ccc2c(c1)C(=O)/C(=C/c1cccc(OCC(=O)Nc3nc4c(s3)CCCC4)c1)O2` stands -48.9% (active); under `CCN(CC)CC(C)Nc1ccc([N+](=O)[O-])c2sc3ccccc3c(=O)c12` (stereo not drawn), 33.5%.
For `Cc1nn(-c2ccccc2)c2nc(C)n(-c3ccc(Br)cc3)c(=O)c12`, the growth is 16%.
The figure for `OC(c1cc(-c2ccccc2)nc2ccc(Cl)cc12)C1CCCCN1` (stereo not drawn) is 66.9%.
Under `COc1ccc(S(=O)(=O)NCCNc2nccc(-c3c(-c4cccc([N+](=O)[O-])c4)nc4sccn34)n2)cc1` stands 93.1%.
Under `COc1ccc(Cl)cc1Nc1nc(C(F)(F)F)ccc1C(=O)N/N=C/c1cccnc1` stands 41.5%; under `COc1ccc(-c2nn(-c3ccccc3)cc2/C=C2\SC(=O)NC2=O)cc1`, 94.8%.
On to `Cc1ccc2c(c1)C(=O)c1c-2c(OCCCN(C)C)nc2ccccc12`, for which the growth was 7.88% (active).
Regarding `Cc1ccc(-c2nc(/C=N/Nc3cc(C)nc4ccc(Br)cc34)c(C)o2)cc1`, the growth was 79.2%.
`CCCCNP1(NCCCC)=NP(NCCCC)(NCCCC)=NP(NCCCC)(NCCCC)=NP(NCCCC)(NCCCC)=N1`: the growth was -49.6% (active).
The figure for `COc1ccc(-n2cc(-c3ccccc3)c3c(SCC(=O)N/N=C/c4ccc([N+](=O)[O-])cc4)ncnc32)cc1` is 88.9%; for `Nc1cccc(-c2nc3sccn3c2-c2ccnc(NCCCNS(=O)(=O)c3ccc(C(F)(F)F)cc3)n2)c1` it is 4.88% (active).
On to `CCN(CC)CC(O)c1cc(-c2ccc(Cl)cc2)nc2c(C)c(Cl)ccc12` (stereo not drawn), for which the growth was -89.3% (active).
With `O=C1/C(=C/c2ccc(F)cc2)CN(C(=O)CCN2CCC(=NO)CC2)C/C1=C\c1ccc(F)cc1`, the growth was -26.5% (active).
The figure for `CC(C)C1=C[C@@]23CC[C@@H]4[C@](C)(CCC[C@@]4(C)C(=O)OCC#CCN4CCCC4)[C@H]2C[C@@H]1[C@H]1C(=O)OC(=O)[C@H]13` is 94.9%; for `Cc1ccc2c(c1)C(=O)/C(=C/c1ccc(OCC(=O)c3ccccc3)cc1)O2` it is 84.7%.
As for `Cc1ccc2c(c1)n([O-])c1cc(Cl)ccc1[n+]2=O`, the growth is 97%.
The figure for `COc1ccccc1/C=C(/C(=O)c1ccccc1)c1ccccc1` is 95.4%; for `COc1nc2c(cc1S(=O)(=O)c1ccccc1)CCc1c-2cnn1-c1ccc(Cl)cc1` it is 89.5%; for `CNc1cc2nc3cc(NC)c(C)cc3cc2cc1C` it is 13.3%.
On to `Nc1c(C(=O)Nc2ccccc2)sc2nc3c(cc12)CN(CCc1ccccc1)CC3`, for which the growth was 84.2%.
For the compound `CC(C)[C@@H]1CC[C@]2(C(=O)NCCCCN=C(N)N)CC[C@]3(C)[C@H](CC[C@@H]4[C@@]5(C)CCC(=O)C(C)(C)[C@@H]5CC[C@]43C)[C@@H]12`, the growth is 69.3%.
The figure for `CCOC(=O)c1cnc2ccc(Br)cc2c1Nc1cccc(S(=O)(=O)NC)c1` is 84.7%.
